The list is not random: actives were taken first. Their share in the collection is about 4%.
TWEAK-Fn14 inh: inhibitors of TWEAK-Fn14 signaling, primary screen, luciferase reporter cells, uHTS; TWEAK-stimulated Fn14 reporter cells, luciferase luminescence, 8 h; inhibition, % at 10 µM; actives 2% (n = 360,000); AID 1159606, 2016; in the data active = inhibition above about 50%
HIF-2a inh: HIF-2a reporter inhibitors, primary screen, luminescence, 786-0 RCC cells; 786-0 RCC cells HIF-2a reporter, luciferase luminescence, overnight; inhibition, % at 18.8 µM; actives 0.72% (n = 360,000);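 active = inhibition of the luminescence signal of 40% or more relative to plate controls, in a single-dose primary screen at 18.75 µM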
Peg3 promoter: Peg3 promoter-driven luciferase inhibitors, primary screen, cell-based, HeLa, luciferase luminescence. inhibition, % at 20 µM. HeLa PEG-Prom luciferase reporter, overnight. AID 588405, 2011. actives 1.7% (n = 360,000);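 active = inhibition of at least 50% at 20 µM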
KKLEB cytotox: cytotoxicity in KKLEB CF airway cells, primary screen, cytotoxicity control for CF NF-kB inhibitor project, cell-based, uHTS, fluorescence assay plates; actives 0.36% (n = 360,000); activity change (cytotoxicity), % at 5 µM; KKLEB CF airway cells viability, ATPlite luminescence, overnight; stronger effect = lower value; cells stimulated with P. aeruginosa culture filtrate; AID 602141, 2011;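 active = corrected activity change at or below -50% at 5 µM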
CF NFkB block: inhibitors of PAF-induced NF-kB signaling, primary screen, cell-based, GFP fluorescence, uHTS; KKLEB NF-kB-GFP reporter, GFP fluorescence overnight; inhibition, % at 5 µM; actives 0.86% (n = 360,000); AID 588850, 2011;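 active = at least 50% inhibition at 5 µM, scaled per plate between neutral and stimulator controls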;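 also: PAF is a Pseudomonas aeruginosa culture filtrate used as stimulus; plate controls were PAF-stimulated DMSO wells for no effect and unstimulated DMSO wells for full effect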
TROY signal inh: inhibitors of TROY-driven NF-kB signaling, primary screen, Q293 LMP1-TROYcd cells, NF-kB luciferase, uHTS | inhibition, % at 10 µM | Q293 LMP1-TROYcd NF-kB luciferase reporter, 4 h | actives 0.98% (n = 360,000);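 active = compounds whose plate-normalised and pattern-corrected inhibition of the luciferase reporter signal at the single screening dose is 50% or more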
An asterisk follows results filed as active; / = no result given.

SMILES	TWEAK-Fn14 inh	HIF-2a inh	Peg3 promoter	KKLEB cytotox	CF NFkB block	TROY signal inh
CCCN1CCN(S(=O)(=O)c2ccc3c(c2)NC(=O)C(C)C(=O)N3)CC1 (stereo not drawn)	8	16	-3	-5	-8	8
CCC(C)N(C(=O)CSc1nnc(-c2ccco2)n1C)C1CCS(=O)(=O)C1 (stereo not drawn)	3	10	13	0	-14	36
Cc1nn(CCc2nn[nH]n2)c2nc(-c3ccccc3)cc(C(F)(F)F)c12	-4	23	14	12	1	11
CCN(CC)S(=O)(=O)c1ccc(C(=O)Nc2ccc(Cc3ccncc3)cc2)cc1	58*	31	24	-2	-1	38
CCN(CC)CCNc1cc(C)c(C#N)c2nc3ccccc3n12	-31	2	7	-4	-21	-7
CCn1nnc2cc(C(=O)NCCc3ccccc3F)ccc21	82*	5	1	-2	11	31
CC(C)CNC(=O)C1(C)CCCCCN1C(=O)c1cc(C#N)cs1 (stereo not drawn)	3	0	4	-5	-2	-9
O=C(CCn1c2c(c3ccccc31)CCCC2)NNC(=O)c1ccccc1Cl	65*	-5	-3	-5	14	38
O=C(Nc1ccc2c(c1)OCCO2)c1cc2sccc2n1Cc1ccccc1	53*	-83	-156	4	-1	24
CC(Sc1nnc(CN2CCCC2)n1Cc1ccccc1)C(=O)Nc1ccccc1 (stereo not drawn)	4	0	11	22	1	66*
O=C(CSc1nc2ccccc2[nH]1)NC1CCCc2ccccc21 (stereo not drawn)	21	5	4	-7	6	-4
CCCNC(=O)C1(C)CCCN(C(=O)c2cccnc2Oc2ccccc2)C1 (stereo not drawn)	-5	5	-1	2	-17	11
C[C@H]1CN([C@@H](C)CO)C(=O)CCCn2nncc2CO[C@H]1CN(C)S(=O)(=O)c1ccc2c(c1)OCCCO2	-13	-6	1	13	-21	-12
CS(=O)(=O)Nc1cccc(C(=O)OCCCOc2ccc(F)cc2)c1	0	15	13	6	-1	18
O=C(Nc1ccccc1-c1ccccc1NC(=O)c1ccco1)c1ccco1	66*	21	11	8	-8	/
Fc1cccc2sc(Nc3nc4cc5c(cc4s3)OCCO5)nc12	73*	-58	-125	-13	-11	72*
COc1ccc(CCNC(=O)c2cc3c(=O)n4cccc(C)c4nc3n(CCCN3CCOCC3)c2=N)cc1	-8	8	57*	-5	-12	-4
O=C(N/N=C/c1cc(Cl)cc([N+](=O)[O-])c1O)NC12CC3CC(CC(C3)C1)C2	66*	8	37	2	31	43
CC(=NNC(=S)N1CCCCC1)c1cccc(C)n1	-39	-110	-27	26	-35	7
Clc1ccc(-c2nnc(NC3=NCCCCC3)o2)cc1	93*	24	8	-12	-2	66*
CCN(CC)Cc1nc2nc(Cl)c(Cl)nc2[nH]1	-8	3	-5	3	7	0
Cn1c(=O)c2c(SCc3ccccc3)nc(C3CC3)nc2n(C)c1=O	-14	-31	-14	-10	-10	-33
CC(=O)N1/C(=C/c2ccc(N(C)C)cc2)C(=O)c2ccccc21	86*	-10	33	-12	48	66*
CN(C(=O)c1ccc(S(=O)(=O)c2cccc(Cl)c2)c([N+](=O)[O-])c1)C1CCCCC1	92*	34	39	-19	48	56*
CCC(CO)Oc1cc(NC(=O)Cc2ccccc2)c2ncn(C(C)C)c2c1 (stereo not drawn)	6	12	8	12	-4	4
SMILES	TWEAK-Fn14 inh	HIF-2a inh	Peg3 promoter	KKLEB cytotox	CF NFkB block	TROY signal inh
CCOC(=O)C(Cc1c[nH]c2ccccc12)NC(=O)c1ccccc1Br (stereo not drawn)	1	-124	-160	-4	5	43
CN(C)CCCn1c(N)c(C#N)c2nc3ccccc3nc21	55*	8	10	-5	-22	18
O=C(Nc1ccccc1C(=O)N1CCCCC1)c1cccc(S(=O)(=O)N2CCOCC2)c1	60*	15	10	10	1	/
Cc1ccc2nc(Cl)c(/C=N/NC(=O)c3ccccc3O)cc2c1	-10	-25	-1	1	0	52*
C[C@@H]1CN([C@H](C)CO)C(=O)c2cc(Br)cnc2O[C@H]1CN(C)Cc1cccnc1	-2	9	-8	16	-17	0
COc1ccccc1CNc1nc2cc(-c3ccsc3)sc2c(=O)n1C	45	-21	-12	-5	2	23
COc1ccccc1CNc1nc(NCc2ccccc2F)c2sccc2n1	90*	15	36	-12	30	58*
O=C(CSc1nc2[nH]ncc2c(=O)[nH]1)Nc1cc(C(F)(F)F)ccc1Cl	-9	5	-1	4	2	-1
COc1ccc(S(=O)(=O)N(C)C)cc1NC(=O)CN1C(=O)NC2(CCCC2)C1=O	7	7	16	-3	9	0
CC(C)C[C@H](NC(=O)/C=C/[C@H]1O[C@@H](n2ccc(=O)[nH]c2=O)[C@H](O)[C@@H]1O)C(=O)O	-1	4	-4	7	-17	-6
CCOC(=O)C1CCCN(C(=O)C(C)(C)Oc2ccc(Cl)cc2)C1 (stereo not drawn)	86*	12	24	-6	15	19
COCc1cc(=O)[nH]c(SCCS(=O)(=O)c2ccc(C)cc2)n1	3	0	4	-15	-7	7
COc1ccc(S(=O)(=O)c2cnc3ccccc3n2)cc1	42	11	22	0	16	-1
CC(=O)Nc1ccc(CNc2nc(NCC3CC3)nc3ccsc23)cc1	-3	8	8	-10	-25	-19
Cc1ccc2[nH]c3c(N4CCc5ccccc5C4)ncnc3c2c1	63*	-93	-101	-2	-6	32
COc1cc(-c2cnc3c(NC=O)cc(-c4cccc(NC(C)=O)c4)cn23)cc(OC)c1OC	60*	26	64*	-67*	84*	25

High-throughput results from PubChem BioAssay.
